EBNA-1 inhibitor – blocks EBNA-1 binding to DNA. EBNA-1 DNA binding, fluorescence polarization. inhibition, % at 14.8 µM. actives 0.34% (n = 300,000). AID 1950; in the data active = inhibition above about 28%
PAFAH1B3 inh – blocks human PAF acetylhydrolase 1B catalytic subunit 3; Q15102; recombinant PAFAH1B3, FP-rhodamine probe, fluorescence polarization; inhibition, % at 3.39 µM; actives 0.28% (n = 340,000); AID 492972;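 active = inhibition above the screen-wide average of all tested compounds plus 3 SD, cut at about 25% in these data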;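 note: 0% = enzyme with DMSO only and 100% = wells lacking PAFAH1B3 protein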
Target sequence (Q15102 whole entry, looked up): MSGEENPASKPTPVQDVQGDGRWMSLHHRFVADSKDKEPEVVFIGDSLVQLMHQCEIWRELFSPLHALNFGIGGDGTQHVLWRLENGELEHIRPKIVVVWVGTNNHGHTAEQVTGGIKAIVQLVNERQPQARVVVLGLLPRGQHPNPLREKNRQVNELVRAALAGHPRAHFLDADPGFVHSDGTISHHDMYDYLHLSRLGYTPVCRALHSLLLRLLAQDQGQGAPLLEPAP
PAFAH2 inh – PAFAH2 (human) inhibition | Q99487 | recombinant PAFAH2, FP-rhodamine activity probe, fluorescence polarization | inhibition, % at 3.39 µM | actives 0.99% (n = 340,000) | AID 492956;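 active = inhibition above the mean over all tested compounds plus 3 SD, cut at about 30% in these data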;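 note: inhibitors block probe labeling of enzyme so polarization drops; 0% = enzyme with DMSO and 100% = wells lacking PAFAH2 protein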
PAFAH1B2 FP inh – blocks human PAF acetylhydrolase 1b catalytic subunit 2. recombinant PAFAH1B2, FP-rhodamine activity probe, fluorescence polarization. inhibition, % at 3.39 µM. actives 1.2% (n = 340,000). AID 492953;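 active = inhibition above the mean of all tested compounds plus 3 SD, cut at about 24% in these data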;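 note: 0% = enzyme with DMSO and 100% = wells lacking PAFAH1B2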
Target sequence (P68402 whole entry, looked up): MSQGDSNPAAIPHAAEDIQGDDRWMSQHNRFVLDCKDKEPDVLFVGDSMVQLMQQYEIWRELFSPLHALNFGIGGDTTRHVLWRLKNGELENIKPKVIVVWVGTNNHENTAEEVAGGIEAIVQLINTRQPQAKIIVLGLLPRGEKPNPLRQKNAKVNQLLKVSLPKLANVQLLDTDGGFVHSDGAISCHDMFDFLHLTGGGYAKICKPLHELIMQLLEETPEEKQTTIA
ZTA counter – blocks Epstein-Barr virus ZTA, an EBNA-1 counter-screen. inhibition, % at 11 µM. ZTA-DNA binding, fluorescence polarization. P03206. actives 0.15% (n = 320,000); in the data active = inhibition above about 33%
Target sequence (P03206 whole entry, looked up): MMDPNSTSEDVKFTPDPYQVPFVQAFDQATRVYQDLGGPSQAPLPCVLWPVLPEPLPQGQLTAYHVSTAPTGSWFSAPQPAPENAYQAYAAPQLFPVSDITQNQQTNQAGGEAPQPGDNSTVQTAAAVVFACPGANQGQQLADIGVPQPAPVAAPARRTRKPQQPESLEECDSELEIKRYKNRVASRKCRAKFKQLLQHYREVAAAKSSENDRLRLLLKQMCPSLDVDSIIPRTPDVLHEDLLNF
pPAFAH inh – pPAFAH (human) enzyme inhibition. actives 1.5% (n = 330,000). Q13093. recombinant pPAFAH, FP-rhodamine probe fluorescence polarization. inhibition, % at 3.39 µM;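 active = inhibition above the mean inhibition across the screen plus 3 SD, cut at about 25% in these data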;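 note: inhibitors block binding of the rhodamine activity-based probe so polarization drops; 0% = enzyme with DMSO and 100% = wells lacking pPAFAH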
Active calls of the source: *; nt = not tested or not shown; + = active, no number. The list is not random: actives were taken first. Their share in the collection is about 2.9%.

SMILES | EBNA-1 inhibitor | PAFAH1B3 inh | PAFAH2 inh | PAFAH1B2 FP inh | ZTA counter | pPAFAH inh
COc1ccccc1C1=NC(c2ccc(C)cc2)N=C1C (configuration not stated) | -2.2 | 7.9 | -3.5 | 7.7 | 3.2 | 24.6*
COc1ccc2[nH]c(O)c(N=NC(=O)Cc3cccs3)c2c1 | -1.4 | 13.3 | 11.7 | 13.8 | 6.2 | 24.8*
Cc1[nH]c2ccccc2c1/C=N/NC(=O)c1cc(-c2cccs2)[nH]n1 | 5.9 | 22.0 | 14.2 | 10.8 | -15.1 | 26.8*
CN(C(=O)CSc1nc2[nH]ncc2c(=O)[nH]1)c1ccccc1 | -5.2 | 1.4 | 9.2 | 5.8 | 4.8 | 7.7
CCc1ccc(CNC(=O)c2ccc3nc(C4CCCCC4)oc3c2)nc1 | -2.9 | 3.1 | -18.5 | 1.9 | 0.8 | -7.4
CCOc1ccc(NS(=O)(=O)c2ccc(C(=O)NCCCN3CCOCC3)cc2)cc1 | -1.2 | 11.6 | -4.5 | 3.0 | -5.7 | 31.2*
Cc1ccc(S(=O)(=O)Nc2nc3ccccc3nc2NCc2ccco2)cc1 | -7.3 | 25.7* | 33.9* | 29.5* | 6.7 | 15.4
CCOc1ccc(NC(=S)N2CCN(C/C=C/c3ccccc3)CC2)cc1 | 6.3 | 9.8 | -2.9 | 2.3 | -9.0 | 7.4
O=Cc1ccc(-c2cccs2)s1 | nt | 0.6 | -0.8 | 16.7 | nt | nt
CCOc1ccc(Cl)cc1S(=O)(=O)N1CCC(C(=O)NC2CC2)CC1 | 3.2 | 4.5 | 2.5 | 0.7 | 15.0 | 0.3
O=C(Nc1cccc2ccccc12)c1ccc([N+](=O)[O-])o1 | 4.0 | 4.7 | 3.9 | -5.2 | 13.2 | 5.2
CCN(Cc1ccccc1)c1ccc(/C=N/NC(=S)NC(C)C)cc1 | 10.9 | 13.0 | -0.2 | 25.6* | -3.7 | 22.0
CC(CCC(=O)O)(c1ccc(O)cc1)c1ccc(O)cc1 | nt | 11.5 | 1.1 | 24.8* | 0.5 | -2.1
COc1ccc(CCn2c(C)cc(C(=O)CSc3nnc(N)s3)c2C)cc1 | -26.7 | 11.5 | 0.9 | 0.7 | 9.2 | 0.4
O=C(O)Cc1c[nH]c2ccccc12 | 1.7 | 14.2 | 2.8 | 5.4 | -18.7 | 1.6
O=C(c1cccc(Cl)c1)N1CCC(N2CCC(C(=O)N3CCCC3)CC2)CC1 | -9.6 | 0.3 | 7.0 | 4.0 | 12.1 | -2.3
Cc1ccc(C)n1-c1ccc(N2CCOCC2)cc1 | -4.0 | 12.6 | 5.3 | -0.1 | 15.5 | 7.8
C=CCNC(=O)c1onc(CSc2cc(C)ccc2C)c1C(=O)O | -3.7 | -0.5 | 15.3 | 2.3 | -2.7 | 1.3
CN(Cc1ccccc1)C(=O)COC(=O)CCNC(=O)c1ccccc1Cl | -2.0 | 7.8 | -5.1 | 1.1 | -14.8 | 3.8
O=C(CNS(=O)(=O)c1ccc(Br)s1)N1CCN(c2ncccn2)CC1 | nt | 4.3 | 12.3 | 24.6* | nt | nt
O/N=C/c1ccc2ccccc2c1 | -4.3 | 5.2 | -0.7 | 50.2* | -10.8 | 0.2
CCOC(=O)c1c(NC(=O)COC(=O)C2CC2C)sc(C)c1C (configuration not stated) | -7.3 | 3.6 | 4.3 | -0.4 | -13.6 | 5.5
CCOc1ccc(NS(=O)(=O)c2ccc(NC(C)=O)c(OC)c2)cc1 | 3.5 | 6.5 | -4.9 | 2.8 | 9.6 | 24.7*
COc1ccc(OC)c(CCNC(=O)c2ccc3c(c2)N(Cc2ccc(F)cc2)CCS3)c1 | -4.2 | 12.7 | 2.9 | -0.2 | -1.1 | 24.0
CCOC(=O)N1CCN(C(=O)CSCc2ccccc2Cl)CC1 | 1.4 | 5.5 | 13.6 | 2.3 | -14.0 | 2.0
SMILES | EBNA-1 inhibitor | PAFAH1B3 inh | PAFAH2 inh | PAFAH1B2 FP inh | ZTA counter | pPAFAH inh
O=S(=O)(c1ccc(Br)cc1)N1CCn2c(nc3ccccc32)C1 | -1.9 | 8.4 | 7.7 | 28.8* | -4.9 | 0.0
FC(F)(F)c1cnc(COc2ccc(Cl)cc2Cl)c(Cl)c1 | -7.7 | 5.6 | 2.6 | 3.9 | -3.3 | -7.2
O=C1S/C(=C\C=C\c2ccco2)C(=O)N1c1ccccc1 | 7.6 | -3.4 | 5.9 | -2.9 | 15.1 | 25.8*
COc1ccccc1NC(=O)c1ccc(NC(=O)COC(=O)c2ccc(O)cc2)cc1 | nt | 1.6 | 49.6* | -4.0 | 3.1 | 25.6*
O=C1c2ccccc2C(=O)c2c(Nc3ccc(CCO)cc3)ccc(O)c21 | -9.6 | 12.5 | 11.1 | -1.3 | -16.6 | 31.5*
O=C(Nc1ccc(S(=O)(=O)NCc2ccccc2)cc1)C1CCCCC1 | 9.0 | 0.9 | -1.8 | 8.1 | 10.9 | 5.5
CN(NS(=O)(=O)c1ccc(Cl)cc1)c1ncc(C(F)(F)F)cc1Cl | -3.9 | 4.5 | -1.6 | 27.9* | -0.5 | -3.4
O=C1C=C(NCc2ccccc2)c2ccccc2C1=O | nt | 60.2* | 53.2* | 26.8* | nt | nt
O=S(=O)(c1cnc(Cl)c(Br)c1)N1CCN(c2ncccn2)CC1 | -2.5 | 1.7 | -0.7 | 0.1 | -13.2 | -2.2
Cc1ccc(NC(=O)COC(=O)CCC2CCCC2)cc1S(=O)(=O)N1CCOCC1 | nt | 0.4 | 32.4* | 4.2 | nt | 33.3*
O=C(CSCc1ccc(Cl)cc1Cl)Nc1ccc(O)cc1C(=O)O | -19.5 | -1.1 | -2.2 | 27.6* | -9.1 | 0.4
CNC(=S)N1C2CCCC1CC(NC(=O)c1ccc(F)cc1)C2 (configuration not stated) | 5.2 | 4.4 | 3.0 | 3.6 | -9.2 | 7.9
O=C(COC(=O)c1cc(-c2cccs2)nn1-c1ccccc1)Nc1ccc(F)c([N+](=O)[O-])c1 | 0.5 | -15.5 | 36.0* | -6.4 | 18.4 | 25.4*
CCOC(=O)CSc1nnc(-c2ccccc2NC(=O)c2ccccc2)o1 | 1.5 | -2.9 | -23.5 | 1.0 | -6.0 | 2.8
N=c1n(Cc2ccccc2)c2ccccc2n1CC(O)c1ccco1 (configuration not stated) | 7.1 | 27.7* | 45.9* | 37.8* | 16.2 | 3.4
COc1cccc(/C=N/n2c(N)c(S(=O)(=O)c3cccs3)c3nc4ccccc4nc32)c1OC | 8.5 | -2.9 | -14.3 | -3.6 | 12.7 | 3.4
Oc1c(Br)cc(/C=N/n2c(-c3ccccc3)n[nH]c2=S)c(O)c1Br | nt | 28.3* | 45.4* | 7.7 | nt | nt
CCN(C(=S)NC(=O)C1CC1)c1ccccc1 | 0.3 | -0.2 | 0.7 | 2.4 | -1.4 | 1.2
CS(=O)(=O)NCCCCNc1ccc(C(F)(F)F)cc1[N+](=O)[O-] | -1.0 | 4.9 | -1.3 | 4.3 | -0.9 | 25.6*
CCCNC(=O)c1ccc2c(=O)c(O)c(-c3ccsc3)[nH]c2c1 | 1.8 | 38.1* | -16.2 | 27.1* | -2.2 | 15.2
CN(C(=O)c1ccc(Br)o1)C1(C)CCS(=O)(=O)C1 (configuration not stated) | 11.6 | -2.8 | 1.9 | 2.0 | -15.3 | 5.2
O=C1c2cc(O)cc(O)c2C(=O)c2c1cc(O)c([C@@H](CO)CCO)c2O | -7.7 | 16.7 | 18.3 | 18.6 | -6.3 | 31.4*
COc1cccc(NC(=O)c2ccc(N3C(=O)C4CCC(C)CC4C3=O)cc2)c1 (configuration not stated) | 6.2 | 13.0 | -3.6 | 7.6 | 0.9 | 4.3
O=c1cc(-c2ccc(F)cc2)[nH][nH]1 | -4.4 | 7.3 | 2.8 | 1.4 | -5.8 | 1.1
COc1cc(C2Nc3cccc4cccc(c34)N2)ccc1O | 4.0 | 37.4* | -28.7 | 24.7* | 8.5 | 5.0
COC(=O)/C=C/c1ccc2c(c1)OCO2 | 1.3 | 0.1 | -5.0 | 0.8 | 6.0 | -5.8

Source: PubChem (The Scripps Research Institute Molecular Screening Center)
